# According to PubChem BioAssay (NCATS):
# Active and inactive are the calls of the source. Calls follow the shape of the dose curve; as a rule, active = well fitted inhibition curve with a large enough effect; inconclusive = small, poorly fitted or top-dose-only effect; inactive = flat fitted curve, though single readings scatter.
# Test system: Nanoluciferase (engineered Oplophorus gracilirostris luciferase)
# Assay: Primary Nanoluciferase (NLuc) qHTS assay for identification of artifact compounds. (AID 1845222)
# Conditions: NLuc-conditioned medium, Nano-Glo luminescence, 5 min; series mostly up to 54.1 µM; activity, negative = inhibition: at the top concentration
# Text: PI: Alexander Tropsha Ph.D.
# UNC Eshelman School of Pharmacy
# University of North Carolina, Chapel Hill, North Carolina
# Hits from high-throughput screening (HTS) of chemical libraries are often false positives due to their interference with the assay detection technology. In response to this problem, we generated the largest publicly available library of chemical liabilities and developed a free webtool to predict HTS artifacts, both of which are described herein. More specifically, we generated, curated, and integrated HTS datasets for thiol reactivity, redox activity, and luciferase (firefly and nano) activity. Using these curated datasets, we developed and validated several Quantitative Structure-Interference Relationship (QSIR) models to predict nuisance behavior. […] These models were employed for virtual profiling of the National Center for Advancing Translational Science's (NCATS) in-house library, and 256 compounds for each assay were selected for the experimental validation of nuisance behavior. The BA for these external predictions ranged from 58 to 78% for compounds within the applicability domains of the models. […] The models developed in this study, along with aggregation models previously developed by our group (SCAM Detective) were implemented in "Liability Predictor," an online tool which may be used as part of chemical library design or for triaging HTS hits. Both the models and the curated datasets are publicly available at https://liability.mml.unc.edu/.
# SEQUENCE No. (e.g., 1, 2, 3, etc.); […] (e.g., Cells, Incubation, Reagent, etc.); VALUE; DESCRIPTION.
# 1; Reagent; 2 uL; Nanoluciferase media.
# 2; Compounds and control; 16 nL; Kalypsis pin tool (Wako USA) equipped with a 1536-well pin head.
# 4; Reagent; 2 uL; Luciferase enzyme.
# 6; Detection; Luminescence, ViewLux microplate reader.
# NOTES (numbers refer to Sequence numbers above)
# 1. Medium was collected from the culture flasks of NLuc-expressing S16 cells (80% confluent) prior to cell plating, filtered through a 0.22um filter, and frozen at -20C prior to use. Media was diluted (1:55) and 2 uL was dispensed into all wells of a 1536-well assay plate (solid-bottom white plate; Greiner Bio One, Monroe, NC).
# 2. A Wako Pin-tool (Wako Automation, Richmond, VA) was used to transfer 16 nL of compounds (consisting of 7-plates in qHTS format, final concentration range 18.3 nM to 114 uM) or control Cilnidipine (final concentration range 623 nM to 80 uM).
# 3. 15 min. incubation at room temperature protected from light.
# 4. 2 uL of NLuc substrate (1:100 in Nano-Glo luciferase buffer; Nano-Glo luminescence assay, Promega, Madison, WI) was dispensed for a final assay volume of 4 uL.
# 5. Plates were centrifuged (121xg, 15 seconds) and incubated for 5 minutes.
# 6. Samples were read for luminescence on a ViewLux CCD imager (PerkinElmer). Data were normalized to no-enzyme (0% activity) and no-inhibitor (DMSO; 100%) controls and the resulting percent inhibition data were fitted to a 4-parameter Hill equation using NCATS in-house software.
row,SMILES,"activity, negative = inhibition"
1,CNC1CN(c2ccc3c(=O)c(C(=O)O)cn(-c4nccs4)c3n2)CC1OC (stereo not given),-7.32% [at 11.6 µM] (inactive)
2,Cn1ncc(Cl)c1-c1cc(C(=O)N[C@H](CN)Cc2ccc(F)c(F)c2)sc1Cl,2.03% (inactive)
3,Cc1cc(C)cc(-c2cnc3cc(Cl)c(-c4cccc(O)c4)cc3c2OCCCN)c1,2.7% (inactive)
4,CCCCOC(=O)NS(=O)(=O)c1sc(CC(C)C)cc1-c1ccc(Cn2ccnc2)cc1,-5.57% (inactive)
5,Cc1cc(C(=O)Nc2cc(Oc3ccc4nc(NC(=O)C5CC5)cn4n3)ccc2C)n(C)n1,-0.66% (inactive)
6,CCC[C@H](N[C@H]1CCc2cc(F)cc(F)c2C1)C(=O)Nc1cn(C(C)(C)CNCC(C)(C)C)cn1,-1.14% (inactive)
7,O=C([C@@H]1CCCN(c2ccc3[nH]c(C4(n5cc(Cl)cn5)CC4)nc3n2)C1)N1CCCC1,-6.43% (inactive)
8,COc1c(C)cnc(Cn2cc(C#CCC(C)(C)O)c3c(Cl)nc(N)nc32)c1C,0.43% (inactive)
9,CCCCCc1ccc(/C=C/C(=O)Nc2cc(Cl)ccc2C(=O)O)cc1,-1.03% (inactive)
10,Cc1ccc(C2(C(=O)N3CCC(n4nc(-c5ccccc5)oc4=O)CC3)CC2)cc1,-12.1% (inactive)
11,CCOC(=O)c1csc(Nc2ccc(Cl)cc2)n1,-4.73% (inactive)
12,COc1ccccc1-c1ccc(-c2cn(C(=O)N3CCCCC3Cc3ccccc3)nn2)cc1 (stereo not given),0% (inactive)
13,CN1CCN(c2ccc(Nc3cc(-c4cccc(-n5ccc6cc(C7CC7)cc(F)c6c5=O)c4CO)cn(C)c3=O)nc2)CC1,3.46% (inactive)
14,CC(C)CCNc1ncccc1C(=O)N1CCN(Cc2ccccc2)CC1,-0.294% (inactive)
15,C/C(=C\Cc1c(O)c(Cl)c(C)c(C=O)c1O)CC/C=C(\C)[C@H]1CC(=O)C(C)(C)O1,-11.7% [at 25.7 µM] (inactive)
16,CCN(Cc1cc(Nc2nc(C)cn3c(-c4cn[nH]c4)cnc23)sn1)C(C)(C)CO,-1.43% (inactive)
17,COC1CC/C=C(\C)C(=O)Nc2cc(O)cc(c2)CC(C)CC(OC)C(O)C(C)/C=C(\C)C1OC(N)=O (stereo not given),2.46% [at 25.7 µM] (inactive)
18,O=C(NCCN1CCC(n2c(=O)[nH]c3ccccc32)CC1)c1cc2cc(F)ccc2[nH]1,0% (inactive)
19,COc1ccc(-c2ccc3c(N4CCOCC4C)nc(N4CCOCC4C)nc3n2)cc1CO (stereo not given),1.03% (inactive)
20,COc1cc(N2CCC(N)CC2)ccc1Nc1ncc(Cl)c(-c2c[nH]c3ccccc23)n1,0.337% (inactive)

row,SMILES,"activity, negative = inhibition"
1,C=C1CCC2C(C)(C)CCCC2(C)C1CC/C(C)=C\CO (stereo not given),-0.222% (inactive)
2,CC(C)c1ccccc1OC(=O)NCCc1ccc2ccccc2c1,-4.75% (inactive)
3,O=C(c1ccc(Cl)cc1)N1CCN(c2ccnc3cc(Cl)ccc23)CC1,-3.24% (inactive)
4,CNC(=O)COC(=O)N1CCC(CCc2ccc(Cl)cc2)CC1,-8.22% (inactive)
5,O=S(=O)(NCc1ccccn1)c1ccc(Br)c2ccccc12,-6.16% (inactive)
6,Cc1ccc(-c2ncccn2)c(C(=O)N2C[C@H](COc3ccc(F)cn3)CC[C@H]2C)c1,-13.2% (inactive)
7,Cc1cccc(-c2[nH]ncc2-c2ccnc3ccccc23)n1,-0.0134% (inactive)
8,COc1cc2ncnc(Nc3ccc(O)c(Br)c3)c2cc1OC,-2.09% (inactive)
9,COc1ccc(CNCc2cccc3ccccc23)cc1,2.67% (inactive)
10,C[C@H](Nc1cc2c(-c3ccc4c(c3)OCO4)noc2cn1)c1ccccc1,3.66% (inactive)
11,CN1CCC(NC(=O)c2cc(-c3c(O)cc(O)cc3Oc3ccc([N+](=O)[O-])cc3)on2)CC1,-3.64% (inactive)
12,O=C(NC[C@H](O)CN1CCc2ccccc2C1)c1ccnc(NC2CCC2)c1,2.83% (inactive)
13,CC(C)c1cccc(C(C)C)c1NC(=O)Nc1ccc(Sc2ccc([N+](=O)[O-])cc2)cc1,4.48% (inactive)
14,CCOC(=O)C1=Cc2ccc(C(F)(F)C(F)(F)F)cc2N=C(N)C1,0% (inactive)
15,Cc1cc(OCCCS(C)(=O)=O)cc(C)c1-c1cccc(COc2ccc3c(c2)OCC3CC(=O)O)c1 (stereo not given),-3.97% (inactive)
16,COc1ccc(C2(CNC(=O)c3ccc(NC(=O)c4ccco4)cc3)CCOCC2)cc1,-8.67% (inactive)
17,CC1(C)CC[C@]2(C(=O)O)[C@H](O)C[C@]3(C)C(=CCC4[C@@]5(C)CC[C@H](O[C@@H]6O[C@H](CO[C@@H]7OC[C@H](O)[C@H](O)[C@H]7O[C@@H]7OC[C@H](O)[C@H](O)[C@H]7O)[C@@H](O)[C@H](O)[C@H]6O)C(C)(C)C5CC[C@]43C)[C@@H]2C1 (stereo not given in full),1.1% [at 11.6 µM] (inactive)
18,C=C1C(=O)O[C@@H]2/C=C(\C)CC/C=C(/C=O)[C@H](OC)[C@@H](OC(=O)C(C)C)[C@@H]12,0.508% (inactive)
19,C=C1C(=O)OC[C@@H]1C/C=C(\C)CC1CC(C)C(=O)O1 (stereo not given in full),-14.7% (inactive)
20,COc1ccc(S(=O)(=O)N2CCC[C@H]2C(=O)Nc2cc(C)cc(C)c2)cc1,1.66% (inactive)
